Screening data (PubChem)
An excerpt weighted towards active compounds, which were near 12% of everything screened.
Pf growth 96h = inhibits malaria parasite growth, 96 h | P. falciparum luciferase reporter growth, 96 h | Potency, µM (titrated, usually from 28.7 µM), for the others: at the top dose activity change, negative = inhibition, actives largely listed as inhibitors | actives 6.9% (n = 320,000) | AID 504834; also: % is scaled to controls: 0 for no effect and ±100 for the full control effect
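Cell-based qHTS: luciferase-tagged P. falciparum in erythrocytes (2% hematocrit, 0.05% parasitemia final) incubated with compounds for 96 hours, 37 C, 5% CO2; luciferase detection reagent then added and luminescence measured.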
AMA1-RON2 inh = AMA1-RON2 (P. falciparum) interaction inhibition; AID 720542; actives 0.2% (n = 360,000); AlphaScreen AMA1-biotinylated RON2 peptide binding; Potency, µM (series often up to 58.2 µM), inactives show top-dose activity change, negative = inhibition, usual class: inhibitors;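 also: 0% = vehicle wells and -100% = peptide control; nearly all actives have a fitted effect of over 45% in size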
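AMA1 (3D7) with his tag at 25 nM final met compounds first, then biotinylated RON2 peptide at 25 nM; detection used donor plus acceptor beads, 10 µg/mL apiece, read by AlphaScreen after 30 min at room temperature.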
NS1 inh = blocks influenza NS1 protein function. AID 2326. actives 0.4% (n = 270,000). Potency, µM (top dose mostly 46.1 µM), without a hit: top-dose activity, positive = more growth; calls by dose curve; also: actives are rising curves; nearly all actives have a fitted effect of over 50% in size
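Read-out: OD600 growth recovery of NS1-expressing budding yeast. Cells grown overnight at 30C in -URA glucose medium, washed, resuspended and diluted 1:100 in 2% galactose assay medium, pH 6.0. Same strain lacking NS1 served as positive control.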
HCV inh = HCV inhibition. Huh7.5.1 HCVcc-Cre infection, luciferase reporter, 44 h. Potency, µM (series often up to 41.8 µM), for inactives: top-dose activity change, negative = inhibition, actives largely listed as inhibitors. actives 3.4% (n = 340,000); also: % is scaled to controls: 0 for no effect and ±100 for the full control effect
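Cells (1,000/well) were plated 4 h before compound, then infected with HCVcc-Cre virus (~0.5 moi). After 44 h further culture, infection was read as luciferase luminescence following a 15 min substrate incubation at room temperature.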
Pf growth 48h = inhibits P. falciparum growth in the first generation, 48 h; actives 5.9% (n = 310,000); Potency, µM (series often up to 28.7 µM), without a hit: top-dose activity change, negative = inhibition, usual class: inhibitors; P. falciparum luciferase growth in erythrocytes, 48 h; also: % is scaled to controls: 0 for no effect and ±100 for the full control effect
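Growth was read as firefly luciferase luminescence after a 48 h, 37 C, 5% CO2 exposure of compounds to reporter-bearing P. falciparum cultures (0.1% parasitemia, 2% hematocrit final) in Albumax-supplemented RPMI 1640.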
SARS PLP yeast = SARS-CoV PLP inhibition in yeast; S. cerevisiae expressing SARS-CoV PLpro, growth rescue; Potency, µM (titrated, usually from 32.9 µM), inactives show top-dose activity, positive = growth rescue, actives largely listed as activators; actives 0.19% (n = 330,000); AID 485353; calls by dose curve; also: 0% is about no effect; nearly all actives have a fitted effect of over 55% in size
Active calls of the source: *; ? = inconclusive; . = no result given; ! = not active in a repeat; [ ] = dose if it differs, or a comment. Unless noted, calls follow the shape of the dose curve; as a rule, active = well fitted curve in the direction sought with a large enough effect; inconclusive = small, poorly fitted or top-dose-only effect, or another doubt; inactive = no such curve, though single readings can be large; an effect the other way counts as inactive or inconclusive. Potency is read from the fitted curve at half-maximal effect.

SMILES	Pf growth 96h	AMA1-RON2 inh	NS1 inh	HCV inh	Pf growth 48h	SARS PLP yeast
CCOP(=O)(OCC)C(NC(=O)Nc1ccc(Cl)c(Cl)c1)c1ccccc1 (centres undefined)	?	-6%[2.32 µM]	-8%	-7%	6%	12%
O=c1cc2c(nn1Cc1cccc([N+](=O)[O-])c1)-c1ccccc1CC2	?	-15%	3%	13µM*	-14%	-2%
CC(C)(C)OC(=O)NCCCCCNC(=O)c1[nH]cnc1C(=O)Nc1ccc(Cl)cc1	?	161%	.	35µM*	10µM*	-4%
CCn1cc(C(=O)Nc2ccc(NC(=O)c3ccco3)cc2)c(=O)c2ccc(C)nc21	6.6µM*	7%	5%	?	22%	2%
Cc1cc2nc(-c3cccc(Br)c3)c(Cc3ccccc3)n2c(C)c1Br	.	-2%	.	.	.	.
O=C(c1ccc([N+](=O)[O-])s1)N1CCN(c2ncccn2)CC1	.	1%	.	.	.	.
CCOC(=O)CSC1=Nc2ccccc2C2=NC(CC(=O)NCc3ccc(OC)cc3)C(=O)N12 (centres undefined)	.	-11%	12%	1%	6.6µM*	7%
Cc1ccc(CNC(=O)CN2C(=O)COc3ccc(S(=O)(=O)N4CCCCC4)cc32)o1	-16%	-8%	3%	-5%	7%	0%
CC(C)c1ccc(OCC(=O)Nc2ccccc2C(=O)N2CCOCC2)cc1	10%	7%	-12%	-27%	-17%	1%
CCC(c1nnnn1Cc1ccco1)N(CCc1ccccc1)Cc1cc2cc(C)ccc2[nH]c1=O (centres undefined)	314%	-2%	?	?	13µM*	4%
C/C(=N\NC(=S)NCc1ccccc1)c1ccc2ccccc2c1OC(F)F	?	46%	.	13µM*	0%	1%
NCCC1CCCC(CCN)N1 (centres undefined)	26%	8%	3%	2%	-1%	.
Cc1ccc2cc(C#N)c(N3CCN(C)CC3)nc2c1	1%	1%	0%	?	2%	-1%
CCOc1ccc(-c2c(C(=O)N/N=C/c3ccoc3)nnn2-c2nonc2N)cc1	60%	36%	11%	-1%	27%	9%
Cc1[nH]c2ccccc2c1C(=O)C(=O)N(C)C1CCCCC1	2.6µM*	-2%	14%	2%	2.6µM*	-1%
CCOC(=O)CNC(=O)CSc1nnc(-c2ccco2)n1Cc1ccco1	8.3µM*	-3%	?	-1%	39%	1%
COC(=O)c1c(NC(=O)CN2C(=O)C(=O)N(CC(C)C)C2=O)sc2c1CCCCC2	-2%	-2%	-9%	-5%	3%	-10%
COCc1nnc(NC(=O)CS(=O)(=O)c2ccc(C)cc2)s1	5%	-7%	-2%	-12%	10%	-4%
O=C(Cc1c[nH]c2ccccc12)Nc1ccc(N2CCOCC2)cc1	25%	-21%	.	7%	-18%	1%
CC(OC(=O)C1CCN(c2ccc(C(F)(F)F)cn2)CC1)C(=O)Nc1cccc([N+](=O)[O-])c1 (centres undefined)	?	-21%	.	8%	12µM*	-5%
Cn1c(N2CCCC2)nc2c1c(=O)n(Cc1cccc(F)c1)c(=O)n2C	10µM*	-1%	-1%	?	?	1%
COc1ccc2cc(/C=C/C(=O)N3CCN(CC(=O)N4CCCCCC4)CC3)ccc2c1	?	7%	-7%	?	6.6µM*	0%
CC(C)(c1ccc(O)c([N+](=O)[O-])c1)c1ccc(O)c([N+](=O)[O-])c1	.	4%	.	0%	.	.
CCN(c1ccc2c(c1)OCO2)S(=O)(=O)c1cc(Br)cc2c1N(C(C)=O)CC2	9.3µM*	18%	2%	-16%	?	-14%
CCOC(=O)Cn1cc(/C=C(\C#N)C(=O)N2CCOCC2)c2ccccc21	39%	21%	-3%	-3%	18%	0%
SMILES	Pf growth 96h	AMA1-RON2 inh	NS1 inh	HCV inh	Pf growth 48h	SARS PLP yeast
CCN1CCN(C(=O)CCc2nnc3ccc(N4CCN(c5cccc(OC)c5)CC4)nn23)CC1	?	-4%	5%	0%	-16%	10%
COc1ccc2[nH]c(=O)c(CN(Cc3cccs3)S(=O)(=O)c3cccc4nsnc34)cc2c1	-7%	-3%	-19%	10µM*!	7.4µM*	-1%
CCCN1C(=O)/C(=C/C=C2\N(CC)c3ccccc3C2(C)C)SC1=S	4.1µM*	?	11%	?	?	0%
Cc1c(Cl)cccc1NC(=O)CSc1nc(=O)n(CCCN2CCOCC2)c2c1CCCC2	.	-8%	.	.	.	.
N#Cc1ncc(-c2ccc3c(c2)OCCOCCOCCOCCO3)nc1C#N	12µM*	-1%	-4%	-9%	?	24%
O=C(O)CC1CCCc2ccccc2C1O (centres undefined)	.	.	-1%	.	.	.
O=S1(=O)Nc2c(ccc3cccnc23)-c2ccccc21	-1%[5.75 µM]	-93%	-194%	?	2.6µM*	-40%
COc1ccc(NC(=O)c2ccc3ccccc3n2)cc1S(=O)(=O)N1CCCCC1	-23%	0%	-15%	5.6µM*	45%	3%
CC(C)(C)C(=O)Nc1ccccc1N1CCN(C(=O)c2ccc(Cl)cc2)CC1	?	-14%	-3%	?	10µM*	-6%
CN(c1ccccc1)S(=O)(=O)c1ccc(NC(=O)c2ccc(-c3ccccc3)cc2)cc1	?	8%	1%	.	?	2%
CSc1ccccc1NC(=O)CSc1nnnn1-c1ccccc1SC	.	8%	4%	?	-4%	3%
CC(C)Cc1nc(NCCN2CCOCC2)c(C#N)c2c1COC(C)(C)C2	.	-6%	-43%	-16%	12µM*	-6%
COc1ccccc1-c1noc(CCC(=O)Nc2cccnc2)n1	.	-11%	.	.	.	.
COc1cc(C(=O)N2CCN(S(=O)(=O)c3ccc(C)cc3)CC2)ccc1OCc1c(C)noc1C	.	0%	-1%	-14%	4.1µM*	0%
CCOC(=O)c1ccc(Nc2nc(C(=O)OCC)nc3ccccc23)cc1	-15%	14%	-1%	?	9.3µM*	7%
CN1CCN(c2ccccc2NC(=O)c2ccc(-c3cccc(Cl)c3)o2)CC1	-16%	?	-49%	?	?	-4%
O=C(Nc1ccc(F)cc1F)c1cccn1-c1ncc(C(F)(F)F)cc1Cl	?	-7%	-13%	3%	?	-2%
CCOC(=O)c1c(NC(=S)Nc2ccccc2)sc2c1CCN(CC)C2	58%	10%	-6%	-29%	6.6µM*	-21%
O=C(O)c1cnc(-c2ccccc2)nc1Oc1ccc(Cl)cc1	50%	13%	.	21%	2%	-1%
CC1(c2ccc3ccccc3c2)NC(=O)N(CC(=O)O)C1=O (centres undefined)	50%	11%	1%	15%	21%	5%
